The nature of assay [1]: AP1 Signaling Pathway (AID 357). Further: on the % scale 0 is the no-effect control and ±100 the full control effect. The note with it: ME-180 AP-1-bla reporter, EGF-induced, beta-lactamase ratio, 5 h. An outline of the steps: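 In this screen, ME-180 cells in Opti-MEM with 0.5% dialyzed FBS received EC50 EGF and compound titrations for 5 h. AP-1 reporter beta-lactamase was detected via CCF4 ratio, giving AC50 for positive and negative modulators.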
Assay [2] has as its target Cytochrome P450 1A2 (Homo sapiens) (UniProt P05177). The assay is described as follows: p450-cyp1a2 (AID 410; calls by dose curve; further: potency means the concentration at half of the fitted maximal effect;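 on activity change, negative = inhibition: -100% = full effect of reference inhibitor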). Particulars: recombinant CYP1A2, luciferin-ME demethylation, luminescence; series mostly up to 57 µM. An outline of the steps: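 Luminescent readout of luciferin formed from Luciferin-ME by human CYP1A2; data normalized against complete inhibition by 57 uM furafylline. Enzyme 20nM, substrate 100uM at Km, 100mM KPO4 buffer, 60 min reaction at room temperature.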

The nature of assay [3]: NFAT Signaling Pathway (AID 444).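 Further: carbachol stimulus at about its EC50 of 1 µM final; on the % scale 0 is the no-effect control and ±100 the full control effect.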 The note with it: Jurkat NFAT-bla M1, carbachol, beta-lactamase ratio, 5 h. Summed up:
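Jurkat cells with NFAT-driven β-lactamase reporter and co-expressed M1 receptor, stimulated with carbachol (final 1 uM, ~EC50), compound titration, 5 h at 37 °C. CCF4 loaded 1 h at RT; 460/530 nm ratio gave %activity and AC50.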

A short description of assay [4]: Stat Signaling Pathway (AID 446).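 Further: ME-180 cervical cancer cells given 40 pM IL-6 alongside compound; SIE-controlled beta-lactamase reporter measured as 460/530 nm FRET emission ratio; on the % scale 0 is the no-effect control and ±100 the full control effect.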 The note with it: ME-180 SIE beta-lactamase reporter, IL-6 stimulated, 5 h. An outline of the steps:
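Screening format detects activators and inhibitors alike: ME-180 SIE-bla cells stimulated at 40 pM IL-6 for 5 hrs with compound, then dual-emission beta-lactamase read at 405 nm excitation.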

Assay [5] has as its target Mitogen-activated protein kinase 10 (Mus musculus) (UniProt Q61831). The assay is described as follows: JNK3 AlphaScreen Assay (AID 530).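 Further: kinase came from lysate of stimulated human HepG2 cells; signal reports phosphorylation of biotinylated GST-cJun 1-79 at Ser73 with 10 µM ATP; on the % scale 0 is the no-effect control and ±100 the full control effect.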 The note with it: JNK3 lysate, c-Jun phosphorylation; series mostly up to 57.1 µM. Summed up:
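Pre-activated (IL-1β/TNFα) JNK3 in HepG2 lysates phosphorylates biotin-GST-cJun(1-79), 10 uM ATP; anti-phospho-cJun(Ser73) AlphaScreen read at room temperature, pH 7.6 Tris buffer. Compounds pre-incubated 15 min as titrations.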
Background: Alpha assays give light when donor and acceptor beads are brought close together.

Assay [6] addresses 3',5'-cyclic-AMP phosphodiesterase 4B (Homo sapiens) (UniProt Q07343). The assay is described as follows: qHTS Assay for Inhibitors of PDE-IV (AID 607; active means well fitted activation curve with a large enough effect in the main read-out, with a control signal flat, not every such curve was filed as active; further: % of control where 0% means no effect). Particulars: HEK293 ACTOne CNG channel cells, membrane potential fluorescence; series mostly up to 22.9 µM. Summed up: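 The readout is membrane depolarisation from a cAMP-sensing CNG channel, detected with a potential dye at ex 535/em 590. Cells were HEK293-derived (endogenous PDE-IV) at 1000 cells/well, titrated up to 22.9 uM final.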

Assay [7] concerns the target Guanine nucleotide-binding protein G(i) subunit alpha-1 (Homo sapiens) (UniProt P63096). The assay is described as follows: qHTS Assay for Inhibitors of RGS12 GoLoco Motif Activity (Green Fluorophore) (AID 879; active means well fitted curve in the direction sought with a large enough effect; an effect the other way counts as inactive or inconclusive;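 further: 0% = labeled peptide with Gαi1 and full inhibition = labeled peptide alone without protein; negative values mean loss of peptide binding seen as reduced polarization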). Particulars: Galphai1/FITC-RGS12 GoLoco peptide, fluorescence polarization; series mostly up to 57.1 µM. An outline of the steps: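 Fluorescence polarization assay: 50 nM Gαi1 with 10 nM FITC-labeled RGS12 GoLoco peptide in 10 mM Tris pH 7.5, 150 mM NaCl, 0.1 mM GDP, 0.05% NP40, 10 min at room temperature with compound.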
A general note: In qHTS, concentration-response curves come from the screen itself.

Assay [8] concerns the target Pyruvate kinase (Leishmania mexicana) (UniProt Q27686). Nature of the assay: qHTS Validation Assay for Inhibitors of Leishmania Mexicana Pyruvate Kinase (AID 945; active means well fitted curve in the direction sought with a large enough effect; an effect the other way counts as inactive or inconclusive;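 further: 0% = DMSO only neutral control wells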). The note with it: purified L. mexicana pyruvate kinase, enzyme activity, E451W mutant enzyme; series mostly up to 57.5 µM. Summed up:
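The enzyme is a highly purified E451W mutant of LmPYK used at 0.2 nM. It converts 0.5 mM PEP and 0.1 mM ADP over 1 h at room temperature; product ATP is quantified by luciferase luminescence relative to DMSO controls.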

Assay [9] deals with Pyruvate kinase PKM (Homo sapiens) (UniProt P14618). The assay is described as follows: qHTS Assay for Activators of Human Muscle Pyruvate Kinase (AID 954; active means well fitted curve in the direction sought with a large enough effect, not every such curve was filed as active;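 further: 0% = uninhibited enzyme and -100% = no enzyme or full thiadiazolimine inhibition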). The note with it: purified human muscle pyruvate kinase, luciferase-coupled luminescence, 1 h; series mostly up to 57.5 µM. An outline of the steps:
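Reaction: 0.1 nM purified PKM2 with 0.5 mM phosphoenolpyruvate and 0.1 mM ADP, room temperature, 1 h. Readout: luciferase-based ATP luminescence after stop reagent. Activators judged against a 0.3 nM enzyme column.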

The target in assay [10] is alpha-glucosidase (Oryza sativa, rice) (UniProt Q653V4). The assay is described as follows: Counterscreen for Glucocerebrosidase Inhibitors: qHTS Assay for Rice alpha-Glucosidase at pH 5.0 (AID 997; active means well fitted curve in the direction sought with a large enough effect; an effect the other way counts as inactive or inconclusive;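 further: 0% = full activity with enzyme and -100% = basal without enzyme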). The note with it: rice alpha-glucosidase enzyme activity; series mostly up to 76.9 µM. An outline of the steps:
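Rice alpha-glucosidase (4 nM final) with 400 uM 4-methylumbelliferyl-alpha-D-glucopyranoside in citrate buffer pH 5.0, 20 min at room temperature, stopped at pH 10; fluorescence 365/440 nm, compounds 0.7 nM–77 uM, AC50 from Hill fits.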
(A counterscreen serves to expose hits that act by an unwanted route or on another target.)

Assay [11] is described as follows: qHTS Assay for Lipid Storage Modulators (AID 1519; calls by dose curve). The note with it: Drosophila S3 cells, BODIPY lipid droplet/cell ratio, laser cytometry, cells loaded with oleic acid; for activity change, negative = inhibition: at 25.7 µM (top of the series). Summed up: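 Cells seeded at 5,000 per well were treated with compounds over a concentration series and loaded with oleic acid (400 uM, as added). Lipid droplet fluorescence (488 nm excitation, 500-530 nm channel) was read by laser-scanning cytometry and normalized to 20 uM Triacsin C.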

In assay [12] the target is ATP-dependent 6-phosphofructokinase (Trypanosoma brucei brucei) (UniProt O15648). Nature of the assay: qHTS Assay to Find Inhibitors of T. brucei phosphofructokinase: hit validation (AID 492961; active means well fitted curve in the direction sought with a large enough effect; an effect the other way counts as inactive or inconclusive). The note with it: T. brucei PFK, ADP-Glo luminescence; series mostly up to 24.3 µM. An outline of the steps:
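Inhibition of parasite PFK is measured as reduced ADP formation, quantified via luciferase after ATP depletion. Assay used 0.1 mM ATP, 0.5 mM F6P, 1.25 nM enzyme, 45 min incubation.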

For assay [13], the target named is Ubiquitin carboxyl-terminal hydrolase 1 (Homo sapiens) (UniProt O94782). Nature of the assay: Inhibitors of USP1/UAF1: Pilot qHTS (AID 504865; active means well fitted curve in the direction sought with a large enough effect; an effect the other way counts as inactive or inconclusive;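 further: rhodamine fluorescence freed from ubiquitin-rhodamine substrate followed over time; top concentration of the series differs between compounds; on the % scale 0 is the no-effect control and ±100 the full control effect; nearly all actives have a fitted effect of over 35% in size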). The note with it: purified USP1/UAF1, Ub-rhodamine cleavage fluorescence; series mostly up to 54.9 µM. Summed up: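 Enzyme-free wells gave the negative control, while test wells held 1nM USP1/UAF1 preincubated with compound for 15 min at room temperature. Ub-Rho at 150nM final started the reaction, and fluorescence at 480/540 nm was recorded kinetically.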
Chain of Ubiquitin carboxyl-terminal hydrolase 1 (Homo sapiens) (O94782 whole entry, looked up): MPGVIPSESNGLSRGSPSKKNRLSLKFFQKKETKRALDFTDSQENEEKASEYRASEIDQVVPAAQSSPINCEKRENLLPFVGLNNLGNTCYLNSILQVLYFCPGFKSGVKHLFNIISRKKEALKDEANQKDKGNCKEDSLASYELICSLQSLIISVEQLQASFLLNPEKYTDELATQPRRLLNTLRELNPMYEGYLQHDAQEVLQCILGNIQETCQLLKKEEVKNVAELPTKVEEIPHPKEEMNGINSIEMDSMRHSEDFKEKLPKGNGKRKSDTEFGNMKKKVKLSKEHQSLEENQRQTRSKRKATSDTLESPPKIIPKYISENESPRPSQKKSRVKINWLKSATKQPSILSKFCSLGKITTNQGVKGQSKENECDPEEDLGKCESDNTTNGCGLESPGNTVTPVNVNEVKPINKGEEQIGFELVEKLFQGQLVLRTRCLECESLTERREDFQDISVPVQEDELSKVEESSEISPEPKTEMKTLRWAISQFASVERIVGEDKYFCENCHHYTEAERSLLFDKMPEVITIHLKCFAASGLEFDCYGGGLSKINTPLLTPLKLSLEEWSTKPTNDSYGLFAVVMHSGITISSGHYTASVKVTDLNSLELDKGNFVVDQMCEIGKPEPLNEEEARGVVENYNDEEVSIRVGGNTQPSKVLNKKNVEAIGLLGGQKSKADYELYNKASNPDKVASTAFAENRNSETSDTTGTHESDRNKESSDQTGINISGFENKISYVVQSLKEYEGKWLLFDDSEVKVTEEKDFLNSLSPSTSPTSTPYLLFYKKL

The nature of assay [14]: qHTS profiling for inhibitors of Plasmodium falciparum proliferation (AID 504749; active means well fitted curve in the direction sought with a large enough effect; an effect the other way counts as inactive or inconclusive;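 further: 0% = DMSO vehicle and full inhibition = artemisinin control; nearly all actives have a fitted effect of over 60% in size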). Particulars: P. falciparum in erythrocytes, SYBR Green DNA, 72 h. An outline of the steps:
(§1)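 P. falciparum-infected erythrocytes (0.3% parasitemia, 2.5% hematocrit) incubated with compound 72 h at 37 C, 5% CO2. Parasite DNA detected by SYBR Green after lysis, overnight at room temperature; normalised to 0.29 uM artemisinin and DMSO.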

The next assay relates to AS120. The description is as above. Particulars: P. falciparum in erythrocytes, SYBR Green DNA, 72 h; series mostly up to 28.7 µM. Summed up: as §1
The next assay deals with CP238. Described as above. The note with it: P. falciparum in erythrocytes, SYBR Green DNA, 72 h; series mostly up to 12.8 µM. Summed up:
as §1

For another assay, the system named is FAB9. Described as above. Particulars: P. falciparum in erythrocytes, SYBR Green DNA, 72 h; series mostly up to 12.8 µM. Summed up: as §1
Assay [15] addresses Glucocorticoid receptor (Homo sapiens) (UniProt P04150). Nature of the assay: GR-GFP Redistribution (AID 450;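 active means compounds whose dose series gives a full or clear partial fitted curve of increased nuclear translocation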; further: potency means the concentration at half of the fitted maximal effect). The note with it: U2OS GR-GFP nuclear translocation, laser cytometry, 2 h.
Assay [16] has the same target. Nature of the assay: GR-EFC Redistribution (AID 451; calls by dose curve; further: potency means the concentration at half of the fitted maximal effect). The note with it: CHO-K1 GR-EFC translocation, beta-gal luminescence, 2 h. Summed up: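 CHO-K1 cells expressing nuclear EA and GR-ED fragments of b-gal; compounds titrated up to 46 uM final, 2 h at 37 C. GR nuclear translocation read as complemented b-gal luminescence after 1 h RT detection.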
For assay [17], the target named is Luciferin 4-monooxygenase (Photinus pyralis) (UniProt P08659). Nature of the assay: Biochemical firefly luciferase enzyme assay for NPC (AID 624030; active means well fitted curve in the direction sought with a large enough effect; an effect the other way counts as inactive or inconclusive;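 further: purified P. pyralis luciferase at 10 nM with luciferin and ATP substrate; 0% = DMSO and -100% = full luciferase inhibition by PTC124 control; nearly all actives have a fitted effect of over 70% in size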). The note with it: purified P. pyralis luciferase, luminescence, 5 min; series mostly up to 58.6 µM. Summed up: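 Purified P. pyralis luciferase at 10 nM in 50 mM Tris Acetate (final), luminescence read within 5 minutes of enzyme addition to compounds. Activity normalised to PTC124 versus DMSO; concentration-response curves classed by r2, magnitude and activity.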

Setting [18] is: measured here: cell count channel max response.
The mark [19] stands for this setting: measured here: lipid channel max response.
Where [20] appears, read: at 7.69 µM (top of the series) unless noted.

Where “and” joins values, the source holds several entries; their conditions need not be identical. Equal entries are not always repeated. Records with an inconclusive call do not appear. Calls of active or inactive are those of the source. Unless noted, the call rests on the fitted dose curve; in most records, active means well fitted curve in either direction with a large enough effect (not every such curve was filed as active); inconclusive means small, poorly fitted or top-dose-only effect, or another doubt; inactive means flat fitted curve, though single readings scatter. A value given as a limit tells only on which side of the number the result lay.

Chain of Pyruvate kinase (Leishmania mexicana) (Q27686 2-499 E452W): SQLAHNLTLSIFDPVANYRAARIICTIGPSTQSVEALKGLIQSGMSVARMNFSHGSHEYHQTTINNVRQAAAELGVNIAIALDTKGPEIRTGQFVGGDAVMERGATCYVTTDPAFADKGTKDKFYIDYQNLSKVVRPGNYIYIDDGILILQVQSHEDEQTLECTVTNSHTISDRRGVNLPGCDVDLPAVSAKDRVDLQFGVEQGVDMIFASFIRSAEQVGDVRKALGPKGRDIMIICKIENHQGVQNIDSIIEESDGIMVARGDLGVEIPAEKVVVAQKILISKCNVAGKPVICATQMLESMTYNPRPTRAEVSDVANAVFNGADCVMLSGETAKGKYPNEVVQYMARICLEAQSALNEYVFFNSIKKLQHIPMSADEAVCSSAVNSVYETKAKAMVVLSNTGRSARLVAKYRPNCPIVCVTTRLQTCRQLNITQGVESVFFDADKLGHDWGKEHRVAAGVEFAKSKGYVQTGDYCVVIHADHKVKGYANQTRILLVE
Chain of 3',5'-cyclic-AMP phosphodiesterase 4B (Homo sapiens) (Q07343 whole entry, looked up): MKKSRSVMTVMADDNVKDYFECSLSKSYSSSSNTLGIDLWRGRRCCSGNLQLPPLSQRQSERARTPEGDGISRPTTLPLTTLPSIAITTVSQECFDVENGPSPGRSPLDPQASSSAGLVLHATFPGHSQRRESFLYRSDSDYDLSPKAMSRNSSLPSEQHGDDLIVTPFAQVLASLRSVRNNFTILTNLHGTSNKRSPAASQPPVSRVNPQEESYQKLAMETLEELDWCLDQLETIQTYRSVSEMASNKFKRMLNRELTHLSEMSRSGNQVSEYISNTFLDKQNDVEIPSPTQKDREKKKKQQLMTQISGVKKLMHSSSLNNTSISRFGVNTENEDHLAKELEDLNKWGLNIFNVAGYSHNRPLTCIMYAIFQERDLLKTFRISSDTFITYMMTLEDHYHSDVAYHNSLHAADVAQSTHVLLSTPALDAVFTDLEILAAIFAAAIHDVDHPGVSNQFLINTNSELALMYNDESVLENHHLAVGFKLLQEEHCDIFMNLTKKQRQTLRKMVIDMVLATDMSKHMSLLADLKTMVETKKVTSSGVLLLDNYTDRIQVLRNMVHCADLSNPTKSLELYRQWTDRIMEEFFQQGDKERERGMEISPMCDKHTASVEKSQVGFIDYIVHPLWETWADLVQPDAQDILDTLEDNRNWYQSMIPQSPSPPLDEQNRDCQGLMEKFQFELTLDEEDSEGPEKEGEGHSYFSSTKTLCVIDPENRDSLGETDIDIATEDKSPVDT
Chain of Guanine nucleotide-binding protein G(i) subunit alpha-1 (Homo sapiens) (P63096 whole entry, looked up): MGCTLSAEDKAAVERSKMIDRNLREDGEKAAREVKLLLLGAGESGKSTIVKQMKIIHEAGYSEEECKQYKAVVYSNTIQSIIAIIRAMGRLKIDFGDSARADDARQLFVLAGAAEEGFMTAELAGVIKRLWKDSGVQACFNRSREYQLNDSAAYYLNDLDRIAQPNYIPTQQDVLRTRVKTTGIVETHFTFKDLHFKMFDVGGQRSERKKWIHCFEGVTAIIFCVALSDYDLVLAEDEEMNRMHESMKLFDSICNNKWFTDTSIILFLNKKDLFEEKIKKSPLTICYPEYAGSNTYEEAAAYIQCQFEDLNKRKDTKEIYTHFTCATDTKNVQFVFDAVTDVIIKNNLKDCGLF
Chain of Glucocorticoid receptor (Homo sapiens) (P04150 whole entry, looked up, the tested form may be a part): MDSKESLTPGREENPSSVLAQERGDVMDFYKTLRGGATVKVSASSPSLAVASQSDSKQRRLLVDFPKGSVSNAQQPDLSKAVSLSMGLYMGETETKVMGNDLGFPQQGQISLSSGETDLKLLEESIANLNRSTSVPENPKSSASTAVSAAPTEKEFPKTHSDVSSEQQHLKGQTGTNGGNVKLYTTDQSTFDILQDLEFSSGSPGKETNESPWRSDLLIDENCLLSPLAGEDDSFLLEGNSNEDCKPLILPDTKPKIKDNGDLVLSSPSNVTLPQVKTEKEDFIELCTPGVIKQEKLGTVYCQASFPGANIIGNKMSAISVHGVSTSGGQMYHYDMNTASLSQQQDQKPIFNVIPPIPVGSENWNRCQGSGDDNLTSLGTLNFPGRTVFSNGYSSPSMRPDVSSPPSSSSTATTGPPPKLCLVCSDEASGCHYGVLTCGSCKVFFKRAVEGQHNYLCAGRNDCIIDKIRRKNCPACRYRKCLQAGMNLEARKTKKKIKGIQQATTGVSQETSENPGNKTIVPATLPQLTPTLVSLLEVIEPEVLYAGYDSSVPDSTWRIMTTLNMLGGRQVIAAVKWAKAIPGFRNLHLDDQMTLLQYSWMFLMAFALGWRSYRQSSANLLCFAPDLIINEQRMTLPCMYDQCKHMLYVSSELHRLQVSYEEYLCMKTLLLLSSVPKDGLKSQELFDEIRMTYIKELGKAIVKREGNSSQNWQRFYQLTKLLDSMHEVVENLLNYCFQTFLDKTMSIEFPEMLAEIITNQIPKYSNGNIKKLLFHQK
Chain of Pyruvate kinase PKM (Homo sapiens) (P14618 whole entry, looked up): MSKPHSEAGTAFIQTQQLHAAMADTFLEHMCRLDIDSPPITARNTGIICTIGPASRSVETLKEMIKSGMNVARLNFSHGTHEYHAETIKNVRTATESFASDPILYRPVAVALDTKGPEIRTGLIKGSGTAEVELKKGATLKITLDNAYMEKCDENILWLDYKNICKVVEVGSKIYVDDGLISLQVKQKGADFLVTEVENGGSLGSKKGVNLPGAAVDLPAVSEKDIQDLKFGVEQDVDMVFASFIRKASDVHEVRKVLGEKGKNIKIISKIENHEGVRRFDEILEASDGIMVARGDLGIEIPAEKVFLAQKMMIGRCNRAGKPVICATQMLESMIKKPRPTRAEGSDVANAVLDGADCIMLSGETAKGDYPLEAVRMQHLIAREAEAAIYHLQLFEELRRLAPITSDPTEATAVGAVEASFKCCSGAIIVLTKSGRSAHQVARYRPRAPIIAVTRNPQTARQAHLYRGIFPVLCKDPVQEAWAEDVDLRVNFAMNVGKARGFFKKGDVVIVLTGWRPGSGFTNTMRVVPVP
Chain of Cytochrome P450 1A2 (Homo sapiens) (P05177 whole entry, looked up): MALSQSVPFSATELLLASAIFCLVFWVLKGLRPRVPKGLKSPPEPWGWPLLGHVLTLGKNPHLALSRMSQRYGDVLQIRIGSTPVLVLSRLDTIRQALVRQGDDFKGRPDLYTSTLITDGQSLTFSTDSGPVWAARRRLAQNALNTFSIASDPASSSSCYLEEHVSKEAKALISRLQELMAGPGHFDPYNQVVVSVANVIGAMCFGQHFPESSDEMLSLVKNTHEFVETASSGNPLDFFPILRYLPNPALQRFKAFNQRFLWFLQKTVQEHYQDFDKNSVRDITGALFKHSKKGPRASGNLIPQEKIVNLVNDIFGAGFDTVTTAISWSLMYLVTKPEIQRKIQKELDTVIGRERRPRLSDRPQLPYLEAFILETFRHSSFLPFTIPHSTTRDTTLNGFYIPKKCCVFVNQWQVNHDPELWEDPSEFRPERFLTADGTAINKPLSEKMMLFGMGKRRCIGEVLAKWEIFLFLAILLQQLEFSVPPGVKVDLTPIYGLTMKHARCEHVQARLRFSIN
Chain of ATP-dependent 6-phosphofructokinase (Trypanosoma brucei brucei) (O15648 whole entry, looked up): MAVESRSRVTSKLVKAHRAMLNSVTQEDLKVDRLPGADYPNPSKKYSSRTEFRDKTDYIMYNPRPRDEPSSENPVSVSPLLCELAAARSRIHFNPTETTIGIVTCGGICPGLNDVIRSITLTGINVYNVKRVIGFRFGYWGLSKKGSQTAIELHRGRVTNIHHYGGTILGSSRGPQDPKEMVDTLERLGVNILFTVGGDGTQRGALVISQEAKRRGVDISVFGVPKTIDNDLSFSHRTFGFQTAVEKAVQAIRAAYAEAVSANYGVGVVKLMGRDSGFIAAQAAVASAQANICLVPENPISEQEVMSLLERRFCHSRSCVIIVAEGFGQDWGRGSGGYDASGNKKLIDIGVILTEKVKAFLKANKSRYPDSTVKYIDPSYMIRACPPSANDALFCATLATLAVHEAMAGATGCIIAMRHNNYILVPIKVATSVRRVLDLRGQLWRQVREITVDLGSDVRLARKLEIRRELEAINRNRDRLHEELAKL

Consider `O=C(c1ccccc1)c1ccc2n1CC[C@H]2C(=O)O`, for which the activity change, negative = inhibition in [1] (at 17.2 µM (top of the series)) is -5.93% (inactive); in assay [1] (at 38 µM (top of the series)), -1.3% (inactive); in [3] (at 17.2 µM (top of the series)) it was -13.5% (inactive); in assay [3] (at 38 µM (top of the series)), -0.138% (inactive); in [11], 1.19% (inactive). In addition, in assay [2], the Potency was 15.8 µM (active). Also, the activity, negative = inhibition in assay [4] (at 17.2 µM (top of the series)) is 0.0746% (inactive); in assay [4] (at 38 µM (top of the series)), 5.51% (inactive); in assay [14] (at 12.8 µM (top of the series), parasite line A) it was 1.36% (inactive); in assay [14] (at 12.8 µM (top of the series), parasite line B) it was 2.01% (inactive). For the same compound, the Potency entry (in assay [5]; in assay [6]; in [7]; in [13]; with AS120; with CP238) was “inactive” each time. Besides, the Potency result in the assay on FAB9 is “inactive”. The call in [8], in assay [9], in [10] and in assay [12] was inactive. For the same compound, the results for the max response in assay [11] (setting [18]) and in assay [11] (setting [19]) were -5.21% and -1.68%, respectively.
In the case of `CC[C@]1(C)CC(=O)NC1=O`, the activity change, negative = inhibition is 1.25% (inactive) in assay [1] (at 17.2 µM (top of the series)); 0.0779% (inactive) in assay [1] (at 38 µM (top of the series)); 5.72% (inactive) in [3] (at 17.2 µM (top of the series)); 0.552% (inactive) in assay [3] (at 38 µM (top of the series)); 0.986% (inactive) in [11]. The Potency result (in [2]; in [5]; in assay [6]; in [7]; in assay [13]; in the assay on AS120) was “inactive” each time. The Potency result in the assay on CP238 and in the assay with FAB9 was “inactive” in each case. In addition, the activity, negative = inhibition in assay [4] (at 17.2 µM (top of the series)) was 2.02% (inactive); in assay [4] (at 38 µM (top of the series)), 10.7% (inactive); in assay [14] (at 28.7 µM (top of the series), parasite line A), 10.6% (inactive); in assay [14] (at 28.7 µM (top of the series), parasite line B), 5.48% (inactive). In addition, the Potency in assay [15] is > 46 µM (inactive) and > 20.6 µM (inactive); in assay [16], > 46 µM (inactive) and > 20.6 µM (inactive). In addition, the call in assay [8], in [9], in assay [10], in [12] and in [17] was inactive. In addition, the max response in assay [11] (setting [18]) stood at 2.27%; in assay [11] (setting [19]) it was 7.01%.
Regarding `CC(=O)O[C@]1(C(C)=O)CC[C@@H]2[C@@H]3C=C(Cl)C4=CC(=O)[C@H]5C[C@@H]5[C@]4(C)[C@H]3CC[C@]21C`, the activity change, negative = inhibition was 5.64% (inactive) in assay [1] (at 17.2 µM (top of the series)); 3.07% (inactive) in assay [1] (at 38 µM (top of the series)); -18.6% (inactive) in [3] (at 17.2 µM (top of the series)); -9.31% (inactive) in assay [3] (at 38 µM (top of the series)); -2.31% (inactive) in assay [11]. The Potency entry in assay [2], in assay [5], in [6], in assay [7] and in [13] was “inactive” each time. Moreover, the activity, negative = inhibition in assay [4] (setting [20]) is -5.59% [at 17.2 µM] (inactive). Also, the result in [8], in assay [9] and in [10] was inactive. Moreover, the max response in assay [11] (setting [18]) was -4.56%; in assay [11] (setting [19]), -7.45%.
In the case of `C[C@@H](C[N+](C)(C)C)OC(N)=O`, the activity change, negative = inhibition was 2.54% (inactive) in assay [1] (at 17.2 µM (top of the series)); 13.3% (inactive) in assay [1] (at 38 µM (top of the series)); 9.21% (inactive) in assay [3] (at 17.2 µM (top of the series)); 17.1% (inactive) in assay [3] (at 38 µM (top of the series)); -1.39% (inactive) in assay [11]. The Potency entry in [2], in assay [5], in [6], in assay [7] and in [13] was “inactive” in each case. Also, the activity, negative = inhibition in [4] (setting [20]) was -3.42% [at 17.2 µM] (inactive). Moreover, the Potency was > 46 µM (inactive) and > 20.6 µM (inactive) in assay [15]; > 46 µM (inactive) and > 20.6 µM (inactive) in [16]. The result in assay [8], in assay [9] and in [10] was inactive. Moreover, the max response in assay [11] (setting [18]) was -0.356%; in assay [11] (setting [19]), -3.27%.

The values above are taken from PubChem BioAssay (NCATS).
